Assay results from PubChem BioAssay AID1159580 (chemical genetic matrix, 2015).
In all, about 5,500 compounds went through this assay and about 2,000 (36%) were called active. Inconclusive results (about 18%) are left out. No stated cut-off is given here; in the data, active means normalized growth mostly below about 0.91 (no sharp cut-off); inconclusive means no clear call, values can overlap the other calls; inactive means mostly above about 0.92. This is one part of the list.

Test: chemical genetic growth profiling, strain panel (AID 1159580);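 further: tested at 20 µM; growth read once vehicle control cultures reached saturation at 30 °C; 1 = growth at the plate median or of vehicle wells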
Details: growth OD

Measured: normalized growth

COc1cc([C@@H]2c3cc4c(cc3C(O[C@@H]3O[C@@H]5CO[C@@H](c6cccs6)OC5[C@H](O)[C@H]3O)C3COC(=O)[C@@H]32)OCO4)cc(OC)c1O (stereo not given in full)
inactive: S. cerevisiae deletion strains, locus YJR066W, strain TOR1, stronger effect = lower value 0.99 | S. cerevisiae deletion strains, locus YKL009W, strain mrt4, stronger effect = lower value 1.03 | S. cerevisiae deletion strains, locus YKL068W, stronger effect = lower value 1.01 | S. cerevisiae deletion strains, locus YKL085W, strain MDH1 (second series), stronger effect = lower value 1 | S. cerevisiae deletion strains, locus YKL085W, strain MDH1, stronger effect = lower value 1 | S. cerevisiae deletion strains, locus YKL160W, strain elf1, stronger effect = lower value 1.05 | S. cerevisiae deletion strains, locus YKL190W, strain CNB1, stronger effect = lower value 0.997 | S. cerevisiae deletion strains, locus YKR001C, strain vps1, stronger effect = lower value 1.02 | S. cerevisiae deletion strains, locus YKR026C, strain gcn3, stronger effect = lower value 0.986 | S. cerevisiae deletion strains, locus YKR091W, strain srl3, stronger effect = lower value 0.998 | S. cerevisiae deletion strains, locus YLL001W, strain dnm1, stronger effect = lower value 1.05 | S. cerevisiae deletion strains, locus YLL026W, stronger effect = lower value 0.984 | S. cerevisiae deletion strains, locus YLL041C, strain sdh2, stronger effect = lower value 0.967 | S. cerevisiae deletion strains, locus YLR027C, strain aat2, stronger effect = lower value 0.985 | S. cerevisiae deletion strains, locus YLR039C, strain RIC1, stronger effect = lower value 1.01 | S. cerevisiae deletion strains, locus YLR058C, strain SHM2, stronger effect = lower value 1 | S. cerevisiae deletion strains, locus YLR102C, strain apc9, stronger effect = lower value 1.02 | S. cerevisiae deletion strains, locus YLR113W, strain HOG1, stronger effect = lower value 1.01 | S. cerevisiae deletion strains, locus YLR221C, strain rsa3, stronger effect = lower value 1.03 | S. cerevisiae deletion strains, locus YLR258W, strain gsy2, stronger effect = lower value 1 | S. cerevisiae deletion strains, locus YLR262C, strain YPT6 (second series), stronger effect = lower value 1 | S. cerevisiae deletion strains, locus YLR262C, strain YPT6, stronger effect = lower value 0.964 | S. cerevisiae deletion strains, locus YLR268W, strain sec22, stronger effect = lower value 1.02 | S. cerevisiae deletion strains, locus YLR320W, strain mms22, stronger effect = lower value 1.01 | S. cerevisiae deletion strains, locus YLR330W, strain CHS5, stronger effect = lower value 0.999 | S. cerevisiae deletion strains, locus YLR342W, strain FKS1 (second series), stronger effect = lower value 1.01 | S. cerevisiae deletion strains, locus YLR342W, strain FKS1, stronger effect = lower value 0.99 | S. cerevisiae deletion strains, locus YLR357W, strain rsc2, stronger effect = lower value 0.98 | S. cerevisiae deletion strains, locus YLR370C, strain arc18, stronger effect = lower value 0.986 | S. cerevisiae deletion strains, locus YLR371W, strain rom2, stronger effect = lower value 1.01 | S. cerevisiae deletion strains, locus YLR384C, strain iki3, stronger effect = lower value 0.97 | S. cerevisiae deletion strains, locus YLR418C, strain cdc73, stronger effect = lower value 1.02 | S. cerevisiae deletion strains, locus YML016C, strain PPZ1, stronger effect = lower value 1 | S. cerevisiae deletion strains, locus YML032C, strain rad52, stronger effect = lower value 0.917 | S. cerevisiae deletion strains, locus YML120C, strain ndi1, stronger effect = lower value 1.02 | S. cerevisiae deletion strains, locus YML124C, strain tub3, stronger effect = lower value 1.01 | S. cerevisiae deletion strains, locus YMR058W, strain fet3, stronger effect = lower value 0.993 | S. cerevisiae deletion strains, locus YMR078C, strain ctf18, stronger effect = lower value 1.01 | S. cerevisiae deletion strains, locus YMR125W, strain sto1, stronger effect = lower value 1.01 | S. cerevisiae deletion strains, locus YMR129W, stronger effect = lower value 0.983 | S. cerevisiae deletion strains, locus YMR205C, strain PFK2, stronger effect = lower value 1.02 | S. cerevisiae deletion strains, locus YMR223W, strain ubp8, stronger effect = lower value 1.02 | S. cerevisiae deletion strains, locus YMR231W, strain pep5, stronger effect = lower value 0.978 | S. cerevisiae deletion strains, locus YMR263W, strain SAP30, stronger effect = lower value 1 | S. cerevisiae deletion strains, locus YMR307W, strain GAS1, stronger effect = lower value 0.933 | S. cerevisiae deletion strains, locus YNL067W, strain RPL9B, stronger effect = lower value 0.998 | S. cerevisiae deletion strains, locus YNL071W, strain lat1, stronger effect = lower value 0.976 | S. cerevisiae deletion strains, locus YNL128W, strain TEP1, stronger effect = lower value 1.02 | S. cerevisiae deletion strains, locus YNL183C, strain NPR1, stronger effect = lower value 0.987 | S. cerevisiae deletion strains, locus YNL209W, strain ssb2, stronger effect = lower value 0.985 | S. cerevisiae deletion strains, locus YNL233W, strain BNI4, stronger effect = lower value 1 | S. cerevisiae deletion strains, locus YNL248C, strain rpa49, stronger effect = lower value 0.999 | S. cerevisiae deletion strains, locus YNL250W, strain rad50, stronger effect = lower value 0.977 | S. cerevisiae deletion strains, locus YNL271C, strain bni1, stronger effect = lower value 1.02 | S. cerevisiae deletion strains, locus YNL298W, strain CLA4, stronger effect = lower value 1.04 | S. cerevisiae deletion strains, locus YNL307C, strain MCK1, stronger effect = lower value 1.03 | S. cerevisiae deletion strains, locus YNL322C, strain KRE1 (second series), stronger effect = lower value 0.994 | S. cerevisiae deletion strains, locus YNR049C, strain mso1, stronger effect = lower value 0.978 | S. cerevisiae deletion strains, locus YNR052C, strain pop2, stronger effect = lower value 1.03 | S. cerevisiae deletion strains, locus YOL006C, strain TOP1, stronger effect = lower value 0.89 | S. cerevisiae deletion strains, locus YOL012C, strain htz1 0.835 | S. cerevisiae deletion strains, locus YOL147C, strain pex11, stronger effect = lower value 1.01 | S. cerevisiae deletion strains, locus YOR001W, strain rrp6, stronger effect = lower value 0.933 | S. cerevisiae deletion strains, locus YOR061W, strain CKA2, stronger effect = lower value 1 | S. cerevisiae deletion strains, locus YOR069W, strain VPS5, stronger effect = lower value 1 | S. cerevisiae deletion strains, locus YOR070C, strain gyp1, stronger effect = lower value 0.991 | S. cerevisiae deletion strains, locus YOR080W, strain dia2, stronger effect = lower value 0.971 | S. cerevisiae deletion strains, locus YOR083W, strain WHI5, stronger effect = lower value 1.05 | S. cerevisiae deletion strains, locus YOR106W, strain vam3, stronger effect = lower value 1.02 | S. cerevisiae deletion strains, locus YOR136W, strain idh2, stronger effect = lower value 1.02 | S. cerevisiae deletion strains, locus YOR144C, strain elg1, stronger effect = lower value 1.01 | S. cerevisiae deletion strains, locus YOR184W, strain ser1, stronger effect = lower value 1.01 | S. cerevisiae deletion strains, locus YOR231W, strain MKK1, stronger effect = lower value 1 | S. cerevisiae deletion strains, locus YOR265W, strain rbl2, stronger effect = lower value 0.985 | S. cerevisiae deletion strains, locus YOR270C, strain vph1, stronger effect = lower value 0.891 | S. cerevisiae deletion strains, locus YOR290C, strain snf2, stronger effect = lower value 0.982 | S. cerevisiae deletion strains, locus YOR316C, strain cot1, stronger effect = lower value 1.03 | S. cerevisiae deletion strains, locus YPL051W, strain arl3, stronger effect = lower value 1.03 | S. cerevisiae deletion strains, locus YPL055C, strain LGE1, stronger effect = lower value 0.996 | S. cerevisiae deletion strains, locus YPL078C, strain atp4, stronger effect = lower value 1.03 | S. cerevisiae deletion strains, locus YPL106C, strain sse1, stronger effect = lower value 1.01 | S. cerevisiae deletion strains, locus YPL240C, strain hsp82, stronger effect = lower value 0.99 | S. cerevisiae deletion strains, locus YPL241C, strain CIN2, stronger effect = lower value 1 | S. cerevisiae deletion strains, locus YPL256C, strain CLN2, stronger effect = lower value 1.03 | S. cerevisiae deletion strains, locus YPR119W, strain clb2, stronger effect = lower value 1.01 | S. cerevisiae deletion strains, locus YPR141C, strain kar3, stronger effect = lower value 1.01 | S. cerevisiae deletion strains, locus YPR163C, strain tif3, stronger effect = lower value 1.03 | S. cerevisiae deletion strains, locus YPR167C, strain met16, stronger effect = lower value 1.02 | S. cerevisiae deletion strains, strain wtn01, stronger effect = lower value 1.03 | S. cerevisiae strains, strain wild type, stronger effect = lower value 1.01
